# High-throughput results (PubChem BioAssay)
# Most compounds without a hit are left out; they make up all but 11% or so of the library.
# HEK cytotox = kills HEK 293 cells. Potency, µM (series often up to 115 µM), for inactives: at the top dose activity change, negative = cytotoxicity, hits mostly inhibitors. 94,000 tested, 6.6% active. HEK 293 viability, ATP luminescence (CellTiter-Glo), 48-72 h; note: nearly all actives have a fitted effect of over 60% in size
#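 ATP-coupled CellTiter-Glo luminescence served as viability read-out, recorded 10 min after reagent addition at room temperature. HEK 293 cells, 250 cells/well, had been incubated with pintool-transferred compound for 48 or 72 hr at 37 degree Celsius.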
# Luciferase inh = blocks purified firefly luciferase enzyme activity. purified P. pyralis luciferase, luminescence, biochemical. Potency, µM (highest dose often 115 µM), most hits filed as inhibitors. P08659. 76,000 tested, 2.5% active; note: nearly all actives have a fitted effect of over 65% in size
#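 Luminescence read by CCD imager after adding enzyme (10nM final) to wells holding compound, titrated in qHTS. Substrates 10uM each D-luciferin and ATP; buffer 50mM Tris acetate pH 7.5, 10mM Mg acetate, Tween-20, BSA.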
# NIH3T3 tox = kills NIH 3T3 cells. NIH 3T3 viability, CellTiter-Glo ATP luminescence, 48-72 h. Potency, µM (top dose mostly 96.7 µM), for inactives: top-dose activity change, negative = cytotoxicity, usual class: inhibitors. 94,000 tested, 4.3% active; note: nearly all actives have a fitted effect of over 55% in size
#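 NIH 3T3 cells at 400 cells/well received 23 nL of compound by pintool and were incubated 48 or 72 h at 37 °C. Viability was read as ATP-coupled CellTiter-Glo luminescence.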
# hNpr1 antagonist = human Npr1 receptor antagonism; P16066; HEK293 hNpr1 GloSensor cGMP, ANP-stimulated luminescence; Potency, µM (top dose mostly 46.3 µM), without a hit: top-dose activity change, negative = inhibition, actives largely listed as inhibitors; 76,000 tested, 1.6% active; AID 1347048; calls by dose curve; note: nearly all actives have a fitted effect of over 60% in size
# Target sequence (P16066 whole entry, looked up): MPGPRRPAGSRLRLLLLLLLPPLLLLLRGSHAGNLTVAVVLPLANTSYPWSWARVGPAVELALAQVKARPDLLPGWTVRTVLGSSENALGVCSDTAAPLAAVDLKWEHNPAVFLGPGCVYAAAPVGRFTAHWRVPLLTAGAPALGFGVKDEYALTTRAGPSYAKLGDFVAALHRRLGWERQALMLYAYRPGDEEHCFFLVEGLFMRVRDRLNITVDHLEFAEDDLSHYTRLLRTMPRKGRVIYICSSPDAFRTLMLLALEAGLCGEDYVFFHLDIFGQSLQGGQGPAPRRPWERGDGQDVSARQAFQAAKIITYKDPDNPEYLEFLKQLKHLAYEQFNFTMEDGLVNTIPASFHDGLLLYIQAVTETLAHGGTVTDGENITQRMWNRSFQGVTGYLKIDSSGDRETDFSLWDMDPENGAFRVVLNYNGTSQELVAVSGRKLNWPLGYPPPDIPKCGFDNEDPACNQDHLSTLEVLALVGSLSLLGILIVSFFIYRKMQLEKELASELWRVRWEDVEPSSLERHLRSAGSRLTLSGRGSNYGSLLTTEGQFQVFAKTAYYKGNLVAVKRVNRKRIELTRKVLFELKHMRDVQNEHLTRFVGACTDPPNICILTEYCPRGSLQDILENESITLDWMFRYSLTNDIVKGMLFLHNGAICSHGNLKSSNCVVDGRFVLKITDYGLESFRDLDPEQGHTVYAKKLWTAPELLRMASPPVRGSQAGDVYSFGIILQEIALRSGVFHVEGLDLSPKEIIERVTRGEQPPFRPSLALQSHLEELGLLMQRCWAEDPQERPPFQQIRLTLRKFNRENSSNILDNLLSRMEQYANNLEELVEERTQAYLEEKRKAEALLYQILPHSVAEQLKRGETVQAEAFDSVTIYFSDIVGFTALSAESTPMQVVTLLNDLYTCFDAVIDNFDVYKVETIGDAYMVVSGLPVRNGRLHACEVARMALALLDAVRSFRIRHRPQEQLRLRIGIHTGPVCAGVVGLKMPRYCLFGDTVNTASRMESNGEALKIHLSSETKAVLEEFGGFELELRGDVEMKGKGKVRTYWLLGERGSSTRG
#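 HEK293 cells stably expressing human Npr1 and cGMP GloSensor pGS-40F, loaded 2 h with 2% GloSensor reagent, given compound 30 min at room temperature. Luminescence read before and 20 min after 0.1 nM hNppA.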
# * hit, by the source's call; i = inactive; ? = inconclusive; . = not tested or not shown; [ ] = remark or other dose. Unless noted, calls come from the whole dose curve; as a rule, active = well fitted curve in the direction sought with a large enough effect; inconclusive = small, poorly fitted or top-dose-only effect, or another doubt; inactive = no such curve, though single readings can be large; an effect the other way counts as inactive or inconclusive. % is set by controls: 0 for no effect and ±100 for the full control effect; potency is the fitted concentration of half-maximal effect.
SMILES,HEK cytotox,Luciferase inh,NIH3T3 tox,hNpr1 antagonist
O=C(NC1CC1)c1nc2cccnc2n(CCc2ccccc2)c1=O,56µM*,.,-32%[138 µM],.
CC1Oc2ccc(NC(=O)Nc3ccccc3)cc2CN(Cc2ccccc2)C1=O (stereo not drawn),45µM*,?,35µM*,?
CCc1cccc(NC(=O)C2CCN(C(=O)c3nnn4c3COC(c3ccc(C)cc3)C4)CC2)c1 (stereo not drawn),10µM*,35µM*,22µM*,-14%
Cc1cccc(CNC(=O)Cc2ccc(N(Cc3ccc(F)cc3)C(=O)c3ccco3)cc2)c1,?,i,40µM*,-15%
CN(CC(O)c1ccccc1)C(=O)c1cn(C(c2ccccc2)c2ccccc2)nn1 (stereo not drawn),-2%,i,-3%,4%
O=C(Nc1cccc(Cl)c1)C1=NO[C@@H]2CN(c3ccccn3)C[C@H]12,100µM*,i,?,-8%[70.6 µM]
COc1ccc(-c2cnc3[nH]cc(CC(=O)NCCc4ccccn4)c3c2)cc1,-23%[172 µM],i,?,3%[70.6 µM]
COCC(=O)N1CC[C@]2(O)CCN(C(=O)c3ccc(OC)o3)C[C@@H]2C1,2%,i,0%,1%
O=C(NCC1Cn2cccc2CN1Cc1ccccc1)c1n[nH]c2ccccc12 (stereo not drawn),?,14µM*,?,-27%
COc1cccc(CCC(=O)N2CC(F)(F)C[C@H]2c2nc(C)no2)c1,-29%,i,-12%,-11%
O=C(C[C@@H]1CCNC[C@@H]1Cc1cc(COc2ccccc2)on1)NC1CCCCC1,100µM*,i,63µM*,4%[70.6 µM]
CCOc1ccccc1C(=O)N1CCN(c2cc(-c3cccs3)[nH]n2)CC1,40µM*,i,?,-23%
COc1cccc(-c2cc(C3CCN(C(=O)c4cc(C)ccc4C)CC3)[nH]n2)c1,40µM*,i,?,?
Cn1cccc1C(=O)N1CCC(n2cc(-c3nc(-c4ccccc4)no3)nn2)C1 (stereo not drawn),45µM*,?,?,18µM*
COc1ccccc1-c1cc(C(=O)NC(C)C)nn2cccc12,-19%,.,-12%,.
Cc1cc(F)ccc1-c1[nH]nc2ncc(-c3ccc([S+](C)(=O)[O-])cc3)nc12,?,i,?,-12%[70.6 µM]
COc1ccccc1-c1cnc(Nc2ccc(Cl)cn2)c2c1CCO2,63µM*,?,?,-23%[70.6 µM]
Cn1ncc2c(C(=O)NCC3CCCCCC3)cc(-c3ccccc3F)nc21,32µM*,.,?,.
CCS[C@H]1CCN2C(=O)c3cc(-c4ccccc4F)ccc3NC(=O)[C@H]12,89µM*,i,?,3%[70.6 µM]
Cn1ccc(Nc2nccc3c(=O)cc(-c4cn[nH]c4)oc23)n1,?,i,79µM*,0%[70.6 µM]
COc1ccccc1-c1ccc(CN2CCCCC2C(=O)NC(C)C)cc1 (stereo not drawn),79µM*,.,?,.
CCn1ccc(C(=O)NC2CCCN(c3cc(-c4ccc(Cl)cc4)[nH]n3)C2)n1 (stereo not drawn),?,35µM*,?,-15%
O=C(Nc1ccc2ncnc(N3CCCCC3)c2c1)c1cc(F)cc(F)c1,?,i,?,?
CC(=O)N1CCN(C(=O)c2ccc3nc(-c4ccccn4)oc3c2)CC1,i,.,-11%,.
FC(F)(F)c1ccc(O[C@H]2COCCN(CC3CCCC3)C2)cc1,112µM*,i,89µM*,-3%[70.6 µM]
SMILES,HEK cytotox,Luciferase inh,NIH3T3 tox,hNpr1 antagonist
Cc1ccc(CNC(=O)c2cccc3c2CCN3C(=O)c2ccc(F)cc2)o1,?,i,-14%,-9%
CCOc1ccc(C(=O)NC2CCN(c3cnn(CCOC)c(=O)c3)CC2)cc1,-23%,i,-21%,-14%
COc1ccccc1-c1cc(C(=O)N2CCCC2)nn2cccc12,-21%,.,1%,.
CCOc1ccc(CC(=O)N2CCN(c3cc(-c4cccs4)[nH]n3)CC2)cc1OCC,45µM*,i,28µM*,-1%
O=C(CN1C(=O)NC(c2ccccc2Cl)C2=C1COC2=O)NC1CCCC1 (stereo not drawn),-16%,i,-5%,1%
COc1ccc(-c2ccc3c(c2)C(=O)N2CC[C@H](NC(=O)CCC(=O)O)[C@H]2C(=O)N3)cc1,2%,?,-9%,3%
CN(C)C[C@@H]1CN(c2ccccn2)C[C@H]1NC(=O)CC1=CCCCC1,i,i,i,4%
CCOc1ccc(NC(=O)c2cc3n(n2)CC(c2ccc4c(c2)OCO4)OC3)cc1 (stereo not drawn),22µM*,?,?,16µM*
CCc1nc(-c2ccc(OC3CCN(C(=O)COc4ccc(F)cc4)C3)cc2)no1 (stereo not drawn),?,i,?,?
CN(Cc1nccs1)Cc1cccn1C,?,i,-13%[174 µM],-5%[70.6 µM]
COc1ccc(-c2nc(-c3c(C)noc3C)cc3c2cc(C)n3CCN(C)C)cn1,79µM*,i,?,-10%[70.6 µM]
CC#CCn1cc2c3c(cccc31)[C@H](CC(C)C)N[C@H](C(=O)NCc1ccco1)C2,?,i,89µM*,-10%[70.6 µM]
COc1ccc(CN2CCCC23Cc2ccccc2CNC3=O)c(O)c1 (stereo not drawn),-13%,.,-2%,.
COc1ccc(CN2C[C@@H](F)[C@@H](OCc3nc4ccccc4n3C)C2)cn1,-11%[172 µM],i,-8%[138 µM],0%[70.6 µM]
COc1ccc(-c2ccc3c(c2)C(=O)N2CC[C@H](NC(=O)CSC)[C@H]2C(=O)N3)cc1,?,25µM*,?,-2%[70.6 µM]
COc1cccc(CC(=O)N2CCC(c3n[nH]c(=O)n3-c3ccc(C)cc3)CC2)c1,0%,i,10µM*,10%
O=C(NCCc1ccccc1F)c1ccc2nc(-c3cccnc3Cl)oc2c1,40µM*,.,-26%,.
O=C1NC(=NC2CCCCC2)C2(CCN(Cc3ccc(F)cc3)C2)N1c1cc(F)cc(F)c1 (stereo not drawn),?,.,32µM*,.
CC(C)(C)c1nnc(NC(=O)NCc2ccncc2)s1,0%,i,?,3%
Cc1ccc(NC(=O)C2CCCN(c3cnn(Cc4ccccc4)c(=O)c3)C2)c(C)c1 (stereo not drawn),?,i,?,-13%
COc1ccc(C(=O)Nc2cc(C3CCCC3)nn2C)cc1,100µM*,.,?,.
COc1ccc(NC(=O)c2cc3c(n2C)CCN(Cc2ccc(F)cc2)C3)cc1,?,?,?,-3%
O=C(Cc1cccs1)N1CCC(n2cc(-c3nc(-c4ccccc4)no3)nn2)C1 (stereo not drawn),?,?,?,-26%
O=C(O)c1ccc(-c2ncccn2)cc1,-1%[230 µM],.,0%[174 µM],.
O=C(NC[C@H]1Cn2c(-c3ccc(F)cc3)cnc2CO1)c1cccnc1,-19%[172 µM],?,-30%[138 µM],-3%[70.6 µM]
Cc1ccc(OCc2nc(C3CCN(C(=O)NCc4ccccc4)C3)no2)cc1 (stereo not drawn),45µM*,.,?,.
